Drawing on PubChem BioAssay AID1240 (Sanford-Burnham Center for Chemical Genomics, 2008), this text covers displacement for 100 compounds.

The whole screen tested about 50,000 compounds, of which about 800 (1.6%) showed an effect of 50% or more. This excerpt belongs to a sample that is enriched for strong results.

Sequence of Bcl-2-like protein 10 (Homo sapiens) (Q9HD36 whole entry, looked up): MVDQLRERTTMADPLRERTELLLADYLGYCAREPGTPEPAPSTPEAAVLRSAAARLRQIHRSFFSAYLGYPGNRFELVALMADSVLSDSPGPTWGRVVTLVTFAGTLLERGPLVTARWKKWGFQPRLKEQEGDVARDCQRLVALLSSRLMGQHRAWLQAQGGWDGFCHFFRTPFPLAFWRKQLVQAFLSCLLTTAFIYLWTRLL

This experiment concerns the target Bcl-2-like protein 10 (Homo sapiens) (UniProt Q9HD36). As to the kind of experiment: Phenotype converters, Bcl-B/TR3 peptide binding displacement, primary biochemical FP (AID 1240).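 Further: 0% = Bcl-B with tracer peptide and DMSO and 100% = tracer peptide lacking Bcl-B.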 To be noted: GST-Bcl-B / FITC-TR3 peptide fluorescence polarization; stronger effect = higher value; compound at 3.75 mg/L. A general note: In fluorescence polarisation assays a small probe gives low polarisation when free and higher when bound to something large.
Regarding `O=C1C(=Cc2ccc(Oc3ccc([N+](=O)[O-])cn3)cc2)C(=O)c2ccccc21`, the displacement is 4.6%.
Next, `COc1ccc(CNC(=O)c2c(-c3c(Cl)cccc3Cl)noc2C)cc1`: 0.9%.
As for `CCOC(=O)c1c(NC=O)sc2c1CCC2`, the displacement is -2.1%.
For `Cc1ccsc1/C=C(\C#N)c1nc(-c2ccc3c(c2)OCO3)cs1`, the displacement was -27%.
Next, `N#C/C(=C/c1ccc(Sc2ccccc2)o1)C(=O)Nc1ccccc1`: -22.8%; `COc1ccc(N(CC(=O)NC2CCCCC2)S(=O)(=O)c2ccccc2)cc1Cl`: 7.2%; `CN1CCC(O)N1C(=O)c1ccccc1O` (stereo not given): 12.7%.
As for `O=c1/c(=C\c2ccccc2OS(=O)(=O)c2ccc3ccccc3c2)sc2nc3ccccc3n12`, the figure is 4.6%; as for `COc1ccc(N(CC(=O)Nc2cccc(C)c2)S(=O)(=O)c2ccc(C)cc2)c(OC)c1`, 3.6%; as for `COc1ccc2nc(NS(=O)(=O)c3ccc(Cl)cc3)c(Nc3ccc4[nH]c(=O)[nH]c4c3)nc2c1`, -2.9%.
Next, `CSc1ccc(/C=c2\sc3nc4ccccc4n3c2=O)cc1`: 7.3%; `O=C1c2cccc3c(N4CCCCC4)ccc(c23)C(=O)N1CCO`: 66.1%; `COc1ccc(/C=C2/SC(=S)N(CCc3ccccc3)C2=O)cc1OC`: 105%.
`CCOC(=O)c1c(NC(=O)C(C)N2C(=O)c3ccccc3C2=O)sc2c1CCC(C)C2` (stereo not given): the displacement stood at 2.5%.
In the case of `COc1ccc(/C=c2\sc3nnc(-c4ccccc4)n3c2=O)c(OC)c1`, the displacement came to 28%.
For `O=C(Nc1cccc(NC(=O)c2ccccc2Cl)c1)c1ccc(-c2ccc(Br)cc2)o1`, the displacement came out at 57.3%.
In the case of `COc1ccc(Oc2coc3cc(OC(C)=O)ccc3c2=O)cc1`, the displacement was 11.2%.
Next, `O=C(Nc1ccc2nn(-c3ccc(Cl)cc3)nc2c1)c1ccccc1I`: 7.4%; `Cc1c(NC(=O)/C=C/c2cn(-c3ccccc3)nc2-c2ccccc2)c(=O)n(-c2ccccc2)n1C`: 70%.
As for `C=CCN1C(=O)/C(=C\c2ccc(-c3ccc(F)cc3)o2)C(=O)NC1=S`, the figure is -3.3%; as for `CC1(C)CC(=O)c2cnc(NC(=O)Cc3ccc(Cl)cc3)nc2C1`, -0.2%; as for `CN1C(=O)/C(=C\c2ccc(-c3ccc(F)c(Cl)c3)o2)SC1=S`, 3.9%.
As for `COc1cc(C(=O)Oc2ccc(Cl)cc2C)cc(OC)c1OC`, the figure is 2.1%.
As to `CC(=O)N(Cc1ccc2c(c1)OCO2)C1CC(=O)N(c2ccc(Br)cc2)C1=O` (stereo not given), the displacement was determined as 72.3%.
Next, `CC(=O)OC(c1c(F)c(F)c(F)c(F)c1F)c1c(F)c(F)c(F)c(F)c1F`: 3%; `CC(=O)Oc1cc2ccccc2cc1O`: 3.9%.
Next, `CC1=C(C(=O)Nc2ccc(Cl)cc2)C(c2ccc([N+](=O)[O-])cc2)NC(=S)N1` (stereo not given): 4.6%.
As for `CCOc1ccc(-c2csc(-c3cc4ccccc4oc3=O)n2)cc1`, the displacement was -2.8%.
Next, `CCCCOc1ccc(C(=O)Nc2ccc(-c3nc4ncccc4o3)cc2)cc1`: 10.6%; `Cc1oc2c(CN3CCN(C)CC3)c(O)ccc2c(=O)c1-c1nc2ccccc2s1`: 11.7%; `COc1cc([N+](=O)[O-])ccc1-c1ccc(/C=C2\C(=O)NC(=S)N(c3ccc(Cl)cc3)C2=O)o1`: 16.2%.
As to `COc1ccc(N=C2NC(=O)/C(=C/c3ccc(N(C)C)cc3)S2)cc1`, the displacement came out at 84.9%.
Next, `Nc1nonc1-c1ncc(-c2ccc(Br)cc2)nn1`: 30.1%.
Next, `COc1ccc(CCC(=O)Nc2cc(Cl)cc(Cl)c2)cc1`: 0.3%.
Next, `COc1ccc(N2C(=O)C3C4C=CC(C5CC45)C3C2=O)c([N+](=O)[O-])c1` (stereo not given): 12.7%; `Cc1cc(C)nc(NS(=O)(=O)c2ccc(N/C=C\C(=O)c3cccs3)cc2)n1`: 78.5%; `COC(=O)c1ccc(C(=O)OC)c(NC(=O)/C=C/c2ccc(Cl)cc2)c1`: -6.4%.
`CN(C)CCOC(=O)C12CCC3CC(CC(C3)C1)C2`: the displacement was 11.3%.
As for `O=C(O)CCCCCCCCCCN1C(=O)/C(=C/c2cccc(Br)c2)SC1=S`, the figure is -3.4%; as for `O=S(=O)(c1ccc2ccccc2c1)N(CC(O)CN1CCOCC1)c1ccccc1` (stereo not given), -0.7%.
As for `CC1CCc2c(nc3ccccc3c2C(=O)O)C1` (stereo not given), the figure is -14.7%.
As to `COc1cc(C(=O)N2CCN(Cc3cccc(Oc4ccccc4)c3)CC2)cc(OC)c1OC`, the displacement was 132%.
As to `COc1cccc(NC(=O)CCN2C(=O)/C(=C/c3ccc(C)cc3)SC2=S)c1`, the displacement was 39.1%.
Next, `O=C(CCCN1C(=O)/C(=C/c2ccccc2)SC1=S)Nc1nccs1`: 11.2%.
As for `COc1ccc(C(=O)Nc2ccc(Br)c(C)c2)c(OC)c1`, the figure is 14.5%; as for `Cc1ccc(N=Cc2c(O)n(-c3ccccc3)c(=O)[nH]c2=O)cc1`, -5.6%; as for `COC(=O)C1=C(C(=O)OC)SC(=C2C(=S)C(C)(C)N(C(=O)c3cccc(F)c3)c3ccc(OC)cc32)S1`, -7.9%.
As for `CSc1nc2sc3c(c2c(=O)[nH]1)CCN(Cc1ccccc1)C3`, the figure is 81%; as for `O=C1CC(c2ccccc2)CC(O)=C1C=NCc1ccc2c(c1)OCO2` (stereo not given), -2.5%.
Turning to `NC(=O)c1cc(NC(=O)c2cc3ccccc3cc2O)cc(C(N)=O)c1`, the displacement is -4.2%.
Next, `Cc1cc(C)c2oc(-c3ccc(NC(=O)COc4ccccc4[N+](=O)[O-])cc3)nc2c1`: 89.3%; `Nc1sc(=S)nc2sc3c(c12)CCN(Cc1ccccc1)C3`: 74%.
Take `CCN(CC)CCNc1nc2nonc2nc1NCCN(CC)CC`: the displacement was -0.5%.
With `Clc1ccc(CN2CCN(/N=C\c3ccc(OCc4ccccc4)cc3)CC2)cc1`, the displacement was -9.5%.
As for `Cc1onc(-c2c(F)cccc2Cl)c1C(=O)NCc1ccc(Cl)cc1`, the figure is -6.9%.
For the compound `Cc1ccc(-c2nnc(N)s2)cc1C`, the displacement was 5.1%.
As to `CN1C(=O)/C(=C\c2ccc(OCCOc3ccc([N+](=O)[O-])cc3)cc2)SC1=S`, the displacement was -0.4%.
For `O=C1OC(c2ccc(F)cc2)=N/C1=C\c1ccc(Cl)cc1`, the displacement was determined as 4.3%.
Consider `Cc1ccc(C)c(NC(=O)/C=C/c2ccc(C)o2)c1`, for which the displacement is 10.2%.
Next, `COc1ccc(N2C(=O)NC(=O)/C(=C/c3ccc(OCc4ccccc4F)cc3)C2=O)cc1`: 63.1%; `O=C1c2ccc([N+](=O)[O-])cc2C(=O)C1c1ccc2ccccc2n1` (stereo not given): 7.6%.
As for `COC(=O)c1ccc(C(=O)OC)c(NC(=O)COc2ccccc2[N+](=O)[O-])c1`, the figure is 66.9%; as for `O=C(NCCN1CCOCC1)c1sc2ccccc2c1Cl`, -3.6%.
As for `CCCOc1ccc(C2=NNC(=O)CC2)cc1`, the figure is 3.6%; as for `Cc1cc(/C=C2\C(=O)NC(=O)N(c3cccc(F)c3)C2=O)c(C)n1-c1cccc([N+](=O)[O-])c1`, 12.3%; as for `CCOc1ccccc1NC(=O)C1CN(S(=O)(=O)c2ccccc2)CCN1S(=O)(=O)c1ccccc1` (stereo not given), 11.2%.
Turning to `CC1=C(C(=O)OCCc2ccccc2)C(c2ccccc2Cl)CC(=O)N1` (stereo not given), the displacement came to -7.2%.
As for `CN(C1CCS(=O)(=O)C1)S(=O)C12CC3CC(CC(C3)C1)C2` (stereo not given), the figure is -4.8%.
Next, `O=c1[nH]c(=S)[nH]c(O)c1C=Nc1ccc(Cl)c(Cl)c1`: -7%; `CSc1nc(N)c(C#N)c(-c2ccccc2)c1C#N`: -11%; `CCN1C(=O)/C(=C\c2ccc(Br)cc2)SC1=S`: 7.1%.
Turning to `COC(=O)c1cc(NC(=O)COc2ccccc2[N+](=O)[O-])cc(C(=O)OC)c1`, the displacement was determined as 13%.
As for `COc1ccc(-c2cc(-c3ccc(Br)cc3)nc(N)c2C#N)cc1`, the figure is 70.6%.
As for `C/C(=N\NC(=O)CCc1c(C)n[nH]c1C)c1ccc(N)cc1`, the figure is -4%; as for `C/C(=N\NC(=O)c1cc2ccccc2cc1O)c1ccco1`, 10%.
In the case of `O=C(NC(=S)Nc1ccc(Cl)c(-c2nc3ccccc3s2)c1)c1ccco1`, the displacement was 5.8%.
Consider `Cc1ccccc1C(=O)Nc1cccc(NC(=O)c2ccc(-c3ccc(Br)cc3)o2)c1`, for which the displacement was 21.4%.
Consider `Cc1cccc(-n2c(C)cc(C=C3C(=O)NC(=S)NC3=O)c2C)c1`, for which the displacement is 72.3%.
As for `COC(=O)c1sccc1NC(=O)c1cc(-c2ccc(OC)cc2OC)nc2ccccc12`, the figure is 16.4%; as for `CCOc1ccc(C(=O)Nc2ccc(-c3nc4ccc(C)cc4o3)cc2)cc1Cl`, 104%; as for `CC1CCc2c(sc(NC(=O)/C=C/c3ccc4c(c3)OCO4)c2C(N)=O)C1` (stereo not given), 144%.
With `COc1ccc(-c2cc(C(F)(F)F)n3ncc(C(=O)N4CCOCC4)c3n2)cc1OC`, the displacement stood at 5.2%.
Next, `O=C(COc1ccc(Cl)cc1Cl)Nc1ccc(Br)c(Cl)c1`: -5.5%; `CC(=O)Nc1ccc2oc(-c3ccc4nc(NC(C)=O)sc4c3)nc2c1`: -4.1%; `NC(=O)c1cccc(N=Cc2cc(Cl)cc(Cl)c2O)c1`: 145%.
On to `Cc1cccc(OCCOc2ccccc2/C=C2/SC(=S)N(C)C2=O)c1`, for which the displacement was -0.4%.
Next, `COc1ccccc1CC(=O)NCc1ccco1`: 10.3%; `CN(C)c1ccc(/C=N/NC(=O)c2ccc(CN3CCOCC3)cc2)cc1Br`: 6.3%; `COc1ccc(C2=NN(C(=O)CCC(=O)O)C(c3ccccc3F)C2)cc1` (stereo not given): 12.3%.
Next, `Cc1nn(-c2ccccc2)c2sc(C(=O)N/N=C/c3cc4c(cc3[N+](=O)[O-])OCO4)cc12`: -1.4%; `CC(C)N1C(=O)c2cccc3c(N4CCCCC4)ccc(c23)C1=O`: 9.8%.
As for `CCC12C(=O)C(CC)(C(c3ccccc3)=C1c1ccccc1)C1C(=O)N(c3ccccc3[N+](=O)[O-])C(=O)C12` (stereo not given), the figure is 2%.
Take `C=CCn1c(C)c(/C=C(/C#N)C(=O)Nc2ccc(OC)cc2)c2ccccc21`: the displacement turned out to be -6.6%.
Next, `O=c1[nH]c2ccc(Cl)cc2c(-c2ccccc2)c1N1CCOCC1`: -27.7%.
Next, `COc1cc(C=C2C(=O)N(C)C(=O)N(C)C2=O)ccc1OC(C)c1ccccc1` (stereo not given): 120%.
As for `O=C1S/C(=C/c2ccc(-c3ccc(F)cc3)o2)C(=O)N1c1ccccc1`, the figure is 12.2%; as for `O=C(Nc1ccc(Br)cc1)c1ccccc1C(F)(F)F`, 23.2%; as for `Cc1ccc(/C=C2\CCC/C(=C\c3ccc(C)o3)C2=O)o1`, 15.2%.
Regarding `COc1cc(OC)cc(C(=O)O/N=C(\c2ccncc2)c2ccc([N+](=O)[O-])cc2)c1`, the displacement was 10.5%.
Next, `Cc1ccc(-c2cc3nc4c(c(=O)n3[nH]2)SCC4)cc1`: -4.6%.
